# Values joined by “and” are separate entries in the source; they are usually repeats but may differ in a detail not shown here. Identical values can stand only once. The campaign covered roughly 290,000 compounds. About 260 (0.09%) were called active. For the sample, actives were picked, then their nearest neighbours and some compounds at random. Results with a measured potency or affinity are listed apart. Unmarked numbers belong to inactive results. Cut-off read from the data, not from the text of the source: active = inhibition above about 50%; inactive = the rest.
# Target: Kappa-type opioid receptor (Homo sapiens) (UniProt P41145)
# Sequence (P41145 whole entry, looked up): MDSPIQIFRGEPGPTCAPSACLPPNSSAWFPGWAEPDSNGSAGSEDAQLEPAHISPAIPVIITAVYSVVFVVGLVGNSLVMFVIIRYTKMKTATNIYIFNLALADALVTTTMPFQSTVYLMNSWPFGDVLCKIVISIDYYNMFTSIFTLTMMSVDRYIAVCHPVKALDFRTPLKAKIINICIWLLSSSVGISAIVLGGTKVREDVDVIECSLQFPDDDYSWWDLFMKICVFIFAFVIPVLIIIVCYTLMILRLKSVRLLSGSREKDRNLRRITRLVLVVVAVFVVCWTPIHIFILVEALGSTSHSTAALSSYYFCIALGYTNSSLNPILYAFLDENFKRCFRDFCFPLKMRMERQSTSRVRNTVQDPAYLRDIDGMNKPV
# Assay: kappa opioid receptor blockers – cell-based, luminescence, uHTS (AID 1778)
# Conditions: KOR beta-arrestin recruitment, antagonist mode, stronger effect = higher value; at 10 µM unless noted
row,Structure (SMILES),inhibition
1,CC(C)c1nc2sc3c(c2c(=O)n1N)CC(C)(C)OC3,13%
2,Oc1ccc2ccccc2c1N=Nc1ccc(F)cc1,6.7% and 41.7%
3,Cc1cccc(CN2CCN(C(=S)Nc3ccccc3)CC2)c1,-33.1% [at 20 µM]
4,O=C(NCCN1CCOCC1)C(=O)NCc1ccc2c(c1)OCO2,-60.9% [at 20 µM]
5,CC(=O)Nc1ccc(S(=O)(=O)NCCC(=O)OCc2ccc([N+](=O)[O-])cc2)cc1,16.8%
6,O=S(=O)(c1cccc2cccnc12)N1CCCCC1,2.6%
7,CC1(C)CNC(=O)CC(C)(C)N1O,8.7%
8,O=C(NC1CC2CCCC(C1)N2Cc1ccc(F)cc1)c1ccc(F)cc1 (stereo unspecified),13.6% [at 20 µM]
9,COCc1cc(=O)[nH]c(Nc2nc3ccccc3o2)n1,14.7%
10,O=C(OCn1ncc(Cl)c(Cl)c1=O)c1ccc(F)cc1,5.2%
11,CCCCCn1c(SCCCC)nc2c1c(=O)[nH]c(=O)n2C,-43.8%
12,COc1cc(/C=C2\SC(=S)N(NC(=O)c3ccc(O)cc3)C2=O)ccc1O,47.2%
13,CC(=O)Nc1ccc(NC(=O)c2nc(S(=O)(=O)Cc3ccccc3)ncc2Cl)cc1,23.7%
14,O=C(O)c1cccc(Nc2cc(Cl)c3nonc3c2[N+](=O)[O-])c1,4.3%
15,CCn1c(SCC(=O)NC2CCCCC2)nnc1-c1ccco1,-10.6%
16,CC(=O)c1ccc(Nc2ccc([N+](=O)[O-])c3nonc23)cc1,37.3% [at 20 µM]

row,Structure (SMILES),inhibition
1,CC(=O)OCCCNc1cc(Sc2nc3ccccc3s2)c2nonc2c1[N+](=O)[O-],-22.9%
2,CCC(C)(C)NC(=O)C1CCN(c2nc(OC)nc(OC)n2)CC1,-16.1%
3,CC1=NN(c2ccccc2)C(=O)/C1=C\C=C\c1ccccc1,-34.7%
4,O=[N+]([O-])c1ccc(Sc2cccc[n+]2[O-])c2nonc12,93% (active)
5,CC(CCc1ccc(O)cc1)NCCC(c1ccccc1)c1ccccc1 (stereo unspecified),42.6%
6,Cn1c(CCNC(=O)c2ccccc2)nc2cc(NC(=O)C3CCCCC3)ccc21,1.3%
7,COc1cccc(CNC(=O)C2CCC(CNS(=O)(=O)c3cccc4cccnc34)CC2)c1 (stereo unspecified),27.1%
8,CC(C)CNS(=O)(=O)c1ccc(CCC(=O)N2CCC(C(N)=O)CC2)cc1,-7.7%
9,COc1cc(/C=C/c2ccc3c(Br)cc(Br)c(O)c3n2)ccc1O,57.8% (active)
10,O=C(CCCCCN1C(=O)c2ccccc2C1=O)Oc1ccc2c3c(c(=O)oc2c1)CCC3,-61.9%
11,COc1ccc(OC)c(NC(=O)c2cc3sccc3n2C)c1,9.4%
12,Cc1ccc(NC2=C(Cl)C(=O)c3ccccc3C2=O)cc1,37.4%
13,Cc1ccc(CNC(=O)C2CCCN(c3nc4ccccc4o3)C2)cc1 (stereo unspecified),-1.2%
14,Cc1c(N=c2scc(-c3ccccc3)n2C)c(=O)n(-c2ccccc2)n1C,16.6%
15,CC(CN1CCN(C)CC1)OC(=O)c1ccccc1 (stereo unspecified),-12.4%
